Laboratory results published in PubChem BioAssay AID1159580 (chemical genetic matrix, 2015).
“And” between values parts separate entries of the source, which are not always exact repeats. Equal values may be shown once. Screen size: about 5,500 compounds; about 2,000 (36%) were called active. Roughly 18% stayed inconclusive and do not appear here. Cut-off read from the data, not from the text of the source: active = normalized growth mostly below about 0.91 (no sharp cut-off); inconclusive = no clear call, values can overlap the other calls; inactive = mostly above about 0.92. Some of the results follow.

Assay: chemical genetic growth profiling, strain panel (AID 1159580);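 note: tested at 20 µM; growth read once vehicle control cultures reached saturation at 30 °C; 1 = growth at the plate median or of vehicle wells; lower values mean less growth of the strain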
Details: S. cerevisiae deletion strains, growth OD

Measured: normalized growth

CC(C)(S)[C@@H](N)C(=O)O
inactive: locus YAL013W, strain DEP1, active compounds read low 1.02 | locus YAL021C, strain ccr4, active compounds read low 1.01 | locus YAL026C, strain drs2, active compounds read low 1.01 | locus YAL030W, strain snc1, active compounds read low 1.01 | locus YBL061C, strain skt5, active compounds read low 1 | locus YBR009C, strain hhf1, active compounds read low 0.992 | locus YBR021W, strain FUR4, active compounds read low 1.03 | locus YBR023C, strain chs3, active compounds read low 1.01 | locus YBR171W, strain sec66, active compounds read low 1.01 | locus YBR229C, strain ROT2, active compounds read low 1.01 | locus YBR231C, strain swc5, active compounds read low 1 | locus YBR279W, strain paf1, active compounds read low 0.997 | locus YCL011C, strain gbp2, active compounds read low 1 | locus YCL016C, strain dcc1, active compounds read low 1 | locus YCL029C, strain bik1, active compounds read low 0.991 | locus YCL061C, strain MRC1, active compounds read low 1.01 | locus YCL069W, strain vba3, active compounds read low 0.993 | locus YCR088W, strain abp1, active compounds read low 1.01 | locus YDL005C, strain med2, active compounds read low 0.995 | locus YDL035C, strain GPR1, active compounds read low 1.01 | locus YDL040C, strain nat1, active compounds read low 1 | locus YDL074C, strain BRE1, active compounds read low 1.03 | locus YDL101C, strain DUN1, active compounds read low 1.03 | locus YDL134C, strain PPH21, active compounds read low 1.01 | locus YDL185W, strain tfp1, active compounds read low 0.988 | locus YDL192W, strain arf1, active compounds read low 0.984 | locus YDR001C, strain nth1, active compounds read low 1 | locus YDR069C, strain doa4, active compounds read low 0.997 | locus YDR101C, strain arx1, active compounds read low 0.986 | locus YDR137W, strain rgp1, active compounds read low 1.05 | locus YDR150W, strain NUM1, active compounds read low 1.01 | locus YDR159W, strain sac3, active compounds read low 0.994 | locus YDR162C, strain NBP2, active compounds read low 1 | locus YDR195W, strain ref2 0.997 | locus YDR297W, strain sur2, active compounds read low 1.01 | locus YDR318W, strain mcm21, active compounds read low 0.994 | locus YDR334W, strain swr1, active compounds read low 1.01 | locus YDR335W, strain msn5, active compounds read low 0.986 | locus YDR388W, active compounds read low 0.991 | locus YDR392W, strain spt3, active compounds read low 0.96 | locus YDR502C, strain sam2, active compounds read low 0.996 | locus YEL003W, strain gim4, active compounds read low 0.995 | locus YEL037C, strain rad23, active compounds read low 1 | locus YEL061C, strain CIN8 (second series), active compounds read low 0.995 | locus YEL061C, strain CIN8, active compounds read low 1.01 | locus YER015W, strain faa2, active compounds read low 1.01 | locus YER016W, strain bim1, active compounds read low 0.994 | locus YER110C, active compounds read low 0.989 | locus YER111C, strain swi4, active compounds read low 1.01 | locus YER155C, strain BEM2 (second series), active compounds read low 0.985 | locus YER155C, strain BEM2, active compounds read low 1.01 | locus YER167W, strain BCK2, active compounds read low 1.01 | locus YFR010W, strain ubp6, active compounds read low 0.998 | locus YGL078C, strain dbp3, active compounds read low 0.991 | locus YGL086W, strain mad1, active compounds read low 0.995 | locus YGL167C, strain pmr1, active compounds read low 1 | locus YGL173C, strain kem1, active compounds read low 1 | locus YGL227W, strain vid30, active compounds read low 0.992 | locus YGL240W, strain doc1, active compounds read low 1.01 | locus YGL248W, strain PDE1, active compounds read low 1.02 | locus YGL253W, strain hxk2, active compounds read low 0.993 | locus YGR135W, strain pre9, active compounds read low 0.989 | locus YGR252W, strain gcn5, active compounds read low 1.01 | locus YHR013C, strain ard1, active compounds read low 1 | locus YHR027C, strain rpn1, active compounds read low 1.03 | locus YHR030C, strain SLT2, active compounds read low 1.01 and 0.999 | locus YHR079C, strain IRE1 (second series), active compounds read low 0.987 | locus YHR079C, strain IRE1, active compounds read low 0.982 | locus YHR094C, strain hxt1, active compounds read low 0.986 | locus YHR129C, strain ARP1, active compounds read low 1.01 | locus YHR142W, strain chs7, active compounds read low 1.01 | locus YHR200W, strain rpn10, active compounds read low 1 | locus YIL066C, strain RNR3, active compounds read low 1.01 | locus YIL073C, strain SPO22, active compounds read low 0.975 | locus YIL125W, strain kgd1, active compounds read low 0.997 | locus YIR030C, strain dcg1, active compounds read low 0.989 | locus YJL092W, strain hpr5, active compounds read low 1 | locus YJL095W, strain BCK1 (second series), active compounds read low 1 | locus YJL095W, strain BCK1, active compounds read low 1.05 and 1 | locus YJL115W, strain asf1, active compounds read low 0.995 | locus YJL129C, strain trk1, active compounds read low 0.987 | locus YJL134W, strain LCB3, active compounds read low 1.01 | locus YJL154C, strain vps35, active compounds read low 0.994 | locus YJL164C, strain tpk1, active compounds read low 1.01 | locus YJL166W, strain qcr8, active compounds read low 1.01 | locus YJL168C, strain set2, active compounds read low 0.999 | locus YJL187C, strain SWE1 (second series), active compounds read low 1.01 | locus YJL187C, strain SWE1, active compounds read low 1
